Laboratory results as given in paper PMC7862700, “An all-to-all approach to the identification of sequence-specific readers for epigenetic DNA modifications on cytosine”.

What was measured:
Assay in all cases: DAPPL (digital affinity profiling via proximity ligation, sequencing); 10 mM Tris-HCl pH 7.5, 50 mM NaCl, 1 mM DTT, 4% glycerol, room temperature, 30 min; GST-TFs on glutathione beads, 16-mer random dsDNA library, 0.1% formaldehyde crosslink after washing; high values mean tight binding
FEV = biological target: T1, FEV (Homo sapiens, UniProt Q99581 1-238); conditions: protein: recombinant; tags: N-terminal GST; dsDNA, one strand shown
T1 sequence: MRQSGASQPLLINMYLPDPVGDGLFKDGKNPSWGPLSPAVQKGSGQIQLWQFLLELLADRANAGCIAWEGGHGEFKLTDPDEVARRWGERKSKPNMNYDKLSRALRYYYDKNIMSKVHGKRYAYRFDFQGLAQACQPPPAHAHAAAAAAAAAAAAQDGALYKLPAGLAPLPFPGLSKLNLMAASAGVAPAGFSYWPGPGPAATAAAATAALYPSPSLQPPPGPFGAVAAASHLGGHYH
In short: (§1)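 A tag-only sample was pooled with DNA-barcoded human transcription factors that had been expressed in yeast as GST fusions and captured on glutathione beads. The pools were incubated for 30 min at room temperature with 200 nmole of a random double-stranded 16-mer DNA library in Tris/NaCl/DTT/glycerol buffer, then washed, crosslinked with 0.1% formaldehyde, proximity-ligated (BsaI/T4 ligase, 1 h, 37 °C), PCR-amplified and sequenced on an Illumina NextSeq500. Binding signal is each hexamer's read frequency for a factor divided by its frequency for the tag-only sample.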

ETV5 = ETV5 (Homo sapiens, UniProt P41161 1-510); conditions: protein: recombinant; tags: N-terminal GST; dsDNA, one strand shown
In short: as §1

HSF1 = HSF1 (Homo sapiens, UniProt Q00613 1-529); conditions: protein: recombinant; tags: N-terminal GST; chain copies: 3; dsDNA, one strand shown
In short: as §1

SPIC = biological target: T2, SPIC (Homo sapiens, UniProt Q8N5J4 1-248); conditions: protein: recombinant; tags: N-terminal GST; dsDNA, one strand shown
T2 sequence: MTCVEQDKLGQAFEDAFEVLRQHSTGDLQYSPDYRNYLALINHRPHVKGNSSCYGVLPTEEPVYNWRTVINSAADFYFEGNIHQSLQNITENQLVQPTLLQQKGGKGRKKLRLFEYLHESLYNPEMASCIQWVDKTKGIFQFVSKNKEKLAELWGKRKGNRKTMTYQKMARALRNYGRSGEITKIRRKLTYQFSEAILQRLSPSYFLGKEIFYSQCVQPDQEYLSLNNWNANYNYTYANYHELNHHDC
In short: as §1

ELF4 = ELF4 (Homo sapiens, UniProt Q99607 1-663); conditions: protein: recombinant; tags: N-terminal GST; dsDNA, one strand shown
In short: as §1

ELK4 = biological target: T3, ELK4 (Homo sapiens, UniProt P28324-2 1-405); conditions: protein: recombinant; tags: N-terminal GST; dsDNA, one strand shown
T3 sequence: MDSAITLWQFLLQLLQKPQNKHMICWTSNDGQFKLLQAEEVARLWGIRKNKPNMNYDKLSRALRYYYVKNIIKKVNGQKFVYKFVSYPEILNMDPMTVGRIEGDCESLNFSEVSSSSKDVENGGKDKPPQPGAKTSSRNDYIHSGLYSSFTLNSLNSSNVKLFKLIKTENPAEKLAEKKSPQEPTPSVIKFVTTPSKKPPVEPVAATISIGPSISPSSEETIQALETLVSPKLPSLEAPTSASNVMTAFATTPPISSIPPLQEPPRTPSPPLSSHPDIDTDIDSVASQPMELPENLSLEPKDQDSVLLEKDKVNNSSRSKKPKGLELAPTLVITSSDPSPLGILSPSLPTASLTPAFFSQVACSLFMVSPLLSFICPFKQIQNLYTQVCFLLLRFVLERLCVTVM
In short: as §1

ETV2 = biological target: T4, ETV2 (Homo sapiens, UniProt O00321 1-342); conditions: protein: recombinant; tags: N-terminal GST; dsDNA, one strand shown
T4 sequence: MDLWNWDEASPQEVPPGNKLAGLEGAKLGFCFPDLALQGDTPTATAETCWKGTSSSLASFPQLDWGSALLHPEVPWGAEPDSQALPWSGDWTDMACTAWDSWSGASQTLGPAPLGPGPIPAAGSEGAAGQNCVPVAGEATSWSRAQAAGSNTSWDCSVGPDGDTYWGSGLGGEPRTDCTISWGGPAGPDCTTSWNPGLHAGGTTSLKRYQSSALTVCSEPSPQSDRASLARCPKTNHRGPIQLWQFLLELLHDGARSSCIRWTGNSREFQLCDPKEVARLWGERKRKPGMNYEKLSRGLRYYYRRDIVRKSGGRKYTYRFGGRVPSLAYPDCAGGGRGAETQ
In short: as §1

ELF3 = biological target: T5, ELF3 (Homo sapiens, UniProt P78545 1-371); conditions: protein: recombinant; tags: N-terminal GST; dsDNA, one strand shown
T5 sequence: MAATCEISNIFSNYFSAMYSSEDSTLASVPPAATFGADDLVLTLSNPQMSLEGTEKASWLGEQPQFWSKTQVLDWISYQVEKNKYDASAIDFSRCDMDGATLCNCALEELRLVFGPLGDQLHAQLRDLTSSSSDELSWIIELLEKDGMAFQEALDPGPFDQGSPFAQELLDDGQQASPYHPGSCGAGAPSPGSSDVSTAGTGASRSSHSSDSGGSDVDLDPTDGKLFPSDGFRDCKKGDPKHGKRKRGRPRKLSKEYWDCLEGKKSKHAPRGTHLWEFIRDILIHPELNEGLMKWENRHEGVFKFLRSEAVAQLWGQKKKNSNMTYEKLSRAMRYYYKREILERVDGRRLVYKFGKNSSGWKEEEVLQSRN
In short: as §1

CRX = CRX (Homo sapiens, UniProt O43186 1-299); conditions: protein: recombinant; tags: N-terminal GST; dsDNA, one strand shown
In short: as §1

ETV1 = ETV1 (Homo sapiens, UniProt P50549 1-477); conditions: protein: recombinant; tags: N-terminal GST; dsDNA, one strand shown
In short: as §1

ERF = biological target: T6, ERF (Homo sapiens, UniProt P50548 1-548); conditions: protein: recombinant; tags: N-terminal GST; dsDNA, one strand shown
T6 sequence: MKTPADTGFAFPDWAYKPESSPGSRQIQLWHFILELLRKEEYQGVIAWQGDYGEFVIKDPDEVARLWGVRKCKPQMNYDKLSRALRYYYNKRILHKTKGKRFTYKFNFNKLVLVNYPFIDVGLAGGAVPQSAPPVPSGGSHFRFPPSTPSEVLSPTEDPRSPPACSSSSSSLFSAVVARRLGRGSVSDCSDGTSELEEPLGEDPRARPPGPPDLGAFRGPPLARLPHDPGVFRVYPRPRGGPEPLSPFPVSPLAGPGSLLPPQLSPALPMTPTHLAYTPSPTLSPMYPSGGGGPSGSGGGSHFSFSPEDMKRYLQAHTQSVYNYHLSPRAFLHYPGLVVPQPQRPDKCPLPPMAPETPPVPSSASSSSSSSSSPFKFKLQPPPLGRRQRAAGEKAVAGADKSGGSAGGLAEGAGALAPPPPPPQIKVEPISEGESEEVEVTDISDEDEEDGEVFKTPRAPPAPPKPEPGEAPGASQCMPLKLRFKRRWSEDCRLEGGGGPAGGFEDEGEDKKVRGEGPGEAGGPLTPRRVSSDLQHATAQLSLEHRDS
In short: as §1

ETV3L = biological target: T7, ETV3L (Homo sapiens, UniProt Q6ZN32 1-361); conditions: protein: recombinant; tags: N-terminal GST; dsDNA, one strand shown
T7 sequence: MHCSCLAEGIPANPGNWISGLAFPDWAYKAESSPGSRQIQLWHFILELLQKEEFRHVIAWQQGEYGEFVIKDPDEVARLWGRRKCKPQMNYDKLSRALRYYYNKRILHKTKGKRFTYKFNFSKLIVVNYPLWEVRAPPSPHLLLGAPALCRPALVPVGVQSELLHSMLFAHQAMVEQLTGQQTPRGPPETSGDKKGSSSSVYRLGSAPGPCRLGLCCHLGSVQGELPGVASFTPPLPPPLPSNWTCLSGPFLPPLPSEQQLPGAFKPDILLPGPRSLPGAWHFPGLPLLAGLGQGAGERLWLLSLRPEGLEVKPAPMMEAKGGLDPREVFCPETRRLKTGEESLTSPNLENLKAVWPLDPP
In short: as §1

ETS2 = biological target: T8, ETS2 (Homo sapiens, UniProt P15036 1-469); conditions: protein: recombinant; tags: N-terminal GST; dsDNA, one strand shown
T8 sequence: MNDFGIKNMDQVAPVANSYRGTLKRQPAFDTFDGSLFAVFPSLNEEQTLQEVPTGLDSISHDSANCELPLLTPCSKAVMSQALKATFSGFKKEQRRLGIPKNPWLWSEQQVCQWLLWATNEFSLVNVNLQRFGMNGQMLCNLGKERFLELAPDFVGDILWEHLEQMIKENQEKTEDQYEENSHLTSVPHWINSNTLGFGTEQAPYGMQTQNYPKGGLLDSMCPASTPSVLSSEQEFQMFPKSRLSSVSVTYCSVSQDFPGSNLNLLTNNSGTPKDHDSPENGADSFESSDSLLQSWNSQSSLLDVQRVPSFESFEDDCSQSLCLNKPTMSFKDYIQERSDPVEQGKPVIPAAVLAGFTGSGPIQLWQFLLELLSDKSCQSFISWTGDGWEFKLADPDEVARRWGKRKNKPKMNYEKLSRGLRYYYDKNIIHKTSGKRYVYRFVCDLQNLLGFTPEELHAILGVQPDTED
In short: as §1

SPDEF = biological target: T9, SPDEF (Homo sapiens, UniProt O95238 1-335); conditions: protein: recombinant; tags: N-terminal GST; dsDNA, one strand shown
T9 sequence: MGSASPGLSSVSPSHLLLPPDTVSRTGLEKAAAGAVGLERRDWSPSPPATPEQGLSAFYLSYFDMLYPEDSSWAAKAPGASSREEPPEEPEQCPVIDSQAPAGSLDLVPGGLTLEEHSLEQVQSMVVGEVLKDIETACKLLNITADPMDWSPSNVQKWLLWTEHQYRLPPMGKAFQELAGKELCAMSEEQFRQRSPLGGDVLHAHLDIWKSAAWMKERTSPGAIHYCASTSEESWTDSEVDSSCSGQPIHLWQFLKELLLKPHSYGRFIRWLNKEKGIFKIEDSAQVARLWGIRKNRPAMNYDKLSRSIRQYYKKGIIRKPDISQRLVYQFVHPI
In short: as §1

ETV7 = biological target: T10, ETV7 (Homo sapiens, UniProt Q9Y603 1-341); conditions: protein: recombinant; tags: N-terminal GST; dsDNA, one strand shown
T10 sequence: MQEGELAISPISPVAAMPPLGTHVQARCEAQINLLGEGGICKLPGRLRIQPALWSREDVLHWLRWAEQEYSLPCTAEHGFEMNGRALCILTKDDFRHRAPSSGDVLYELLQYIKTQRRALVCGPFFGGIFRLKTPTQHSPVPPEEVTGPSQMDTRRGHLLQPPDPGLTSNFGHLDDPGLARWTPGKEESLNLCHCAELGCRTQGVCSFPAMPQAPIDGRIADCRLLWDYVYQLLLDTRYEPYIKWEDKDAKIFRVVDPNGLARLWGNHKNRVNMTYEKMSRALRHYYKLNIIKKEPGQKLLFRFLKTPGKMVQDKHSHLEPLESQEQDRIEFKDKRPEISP
In short: as §1

ELF5 = biological target: T11, ELF5 (Homo sapiens, UniProt Q9UKW6-2 1-255); conditions: protein: recombinant; tags: N-terminal GST; dsDNA, one strand shown
T11 sequence: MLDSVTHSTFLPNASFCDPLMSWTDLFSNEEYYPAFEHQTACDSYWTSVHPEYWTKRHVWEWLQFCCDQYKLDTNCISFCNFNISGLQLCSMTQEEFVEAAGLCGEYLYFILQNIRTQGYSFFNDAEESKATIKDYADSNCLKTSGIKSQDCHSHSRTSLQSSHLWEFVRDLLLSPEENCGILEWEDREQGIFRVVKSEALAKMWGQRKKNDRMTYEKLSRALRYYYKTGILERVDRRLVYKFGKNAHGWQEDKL
In short: as §1

ETV3 = biological target: T12, ETV3 (Homo sapiens, UniProt P41162-2 1-143); conditions: protein: recombinant; tags: N-terminal GST; dsDNA, one strand shown
T12 sequence: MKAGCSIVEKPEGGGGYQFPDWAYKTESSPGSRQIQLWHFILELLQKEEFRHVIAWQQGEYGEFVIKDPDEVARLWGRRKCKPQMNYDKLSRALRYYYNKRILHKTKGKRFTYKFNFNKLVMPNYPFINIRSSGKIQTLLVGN
In short: as §1

ETV6 = ETV6 (Homo sapiens, UniProt P41212 1-452); conditions: protein: recombinant; tags: N-terminal GST; dsDNA, one strand shown
In short: as §1

Sequence of ELF4 (Q99607 whole entry): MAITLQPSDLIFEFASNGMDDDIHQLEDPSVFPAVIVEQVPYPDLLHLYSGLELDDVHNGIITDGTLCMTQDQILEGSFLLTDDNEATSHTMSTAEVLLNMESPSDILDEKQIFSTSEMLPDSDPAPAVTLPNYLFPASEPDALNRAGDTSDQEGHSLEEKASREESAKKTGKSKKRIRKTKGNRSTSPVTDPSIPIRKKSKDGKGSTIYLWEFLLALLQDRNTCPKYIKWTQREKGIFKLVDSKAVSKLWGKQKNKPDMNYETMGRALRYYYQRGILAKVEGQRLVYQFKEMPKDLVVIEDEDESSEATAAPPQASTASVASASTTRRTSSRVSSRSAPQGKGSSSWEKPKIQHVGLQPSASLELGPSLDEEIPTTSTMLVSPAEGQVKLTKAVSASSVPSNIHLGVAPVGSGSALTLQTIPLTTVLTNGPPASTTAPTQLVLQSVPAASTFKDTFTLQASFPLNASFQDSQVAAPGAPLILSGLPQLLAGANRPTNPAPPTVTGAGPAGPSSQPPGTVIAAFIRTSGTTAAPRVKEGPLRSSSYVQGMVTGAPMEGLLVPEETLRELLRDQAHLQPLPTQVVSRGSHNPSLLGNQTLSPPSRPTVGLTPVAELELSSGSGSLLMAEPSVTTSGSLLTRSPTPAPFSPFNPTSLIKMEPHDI
Sequence of CRX (O43186 whole entry): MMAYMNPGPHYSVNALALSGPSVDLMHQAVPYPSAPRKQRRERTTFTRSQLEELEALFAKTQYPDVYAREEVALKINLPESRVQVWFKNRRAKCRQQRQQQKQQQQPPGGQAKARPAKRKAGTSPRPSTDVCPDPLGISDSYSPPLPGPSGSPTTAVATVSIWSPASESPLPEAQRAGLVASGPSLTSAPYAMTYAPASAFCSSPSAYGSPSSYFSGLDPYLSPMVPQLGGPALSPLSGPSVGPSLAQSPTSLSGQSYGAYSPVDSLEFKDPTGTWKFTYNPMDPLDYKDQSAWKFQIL
Sequence of ETV1 (P50549 whole entry): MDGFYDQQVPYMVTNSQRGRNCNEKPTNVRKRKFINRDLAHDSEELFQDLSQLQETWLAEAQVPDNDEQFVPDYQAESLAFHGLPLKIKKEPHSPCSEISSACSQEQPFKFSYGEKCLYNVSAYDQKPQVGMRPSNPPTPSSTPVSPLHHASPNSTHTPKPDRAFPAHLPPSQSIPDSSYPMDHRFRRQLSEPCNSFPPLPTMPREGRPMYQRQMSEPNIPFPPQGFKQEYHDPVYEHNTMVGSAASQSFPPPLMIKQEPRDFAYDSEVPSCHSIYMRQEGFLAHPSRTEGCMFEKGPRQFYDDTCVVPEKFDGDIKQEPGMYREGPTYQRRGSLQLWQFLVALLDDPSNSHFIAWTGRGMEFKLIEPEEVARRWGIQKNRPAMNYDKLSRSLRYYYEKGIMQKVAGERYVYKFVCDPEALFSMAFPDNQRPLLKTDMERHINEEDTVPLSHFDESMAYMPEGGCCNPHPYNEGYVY
Sequence of ETV5 (P41161 whole entry): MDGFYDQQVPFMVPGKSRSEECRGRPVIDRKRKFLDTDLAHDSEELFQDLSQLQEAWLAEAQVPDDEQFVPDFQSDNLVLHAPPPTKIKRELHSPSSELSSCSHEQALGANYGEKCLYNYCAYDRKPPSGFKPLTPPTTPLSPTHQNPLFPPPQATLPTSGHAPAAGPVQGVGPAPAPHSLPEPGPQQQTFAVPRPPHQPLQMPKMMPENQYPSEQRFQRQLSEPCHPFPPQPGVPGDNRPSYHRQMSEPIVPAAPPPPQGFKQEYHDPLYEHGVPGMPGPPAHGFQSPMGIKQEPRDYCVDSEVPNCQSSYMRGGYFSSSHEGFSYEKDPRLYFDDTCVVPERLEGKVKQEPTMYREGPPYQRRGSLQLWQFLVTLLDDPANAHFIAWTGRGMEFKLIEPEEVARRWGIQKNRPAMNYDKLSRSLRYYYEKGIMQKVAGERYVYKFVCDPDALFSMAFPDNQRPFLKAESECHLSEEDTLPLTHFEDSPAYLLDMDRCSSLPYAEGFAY
Sequence of ETV6 (P41212 whole entry): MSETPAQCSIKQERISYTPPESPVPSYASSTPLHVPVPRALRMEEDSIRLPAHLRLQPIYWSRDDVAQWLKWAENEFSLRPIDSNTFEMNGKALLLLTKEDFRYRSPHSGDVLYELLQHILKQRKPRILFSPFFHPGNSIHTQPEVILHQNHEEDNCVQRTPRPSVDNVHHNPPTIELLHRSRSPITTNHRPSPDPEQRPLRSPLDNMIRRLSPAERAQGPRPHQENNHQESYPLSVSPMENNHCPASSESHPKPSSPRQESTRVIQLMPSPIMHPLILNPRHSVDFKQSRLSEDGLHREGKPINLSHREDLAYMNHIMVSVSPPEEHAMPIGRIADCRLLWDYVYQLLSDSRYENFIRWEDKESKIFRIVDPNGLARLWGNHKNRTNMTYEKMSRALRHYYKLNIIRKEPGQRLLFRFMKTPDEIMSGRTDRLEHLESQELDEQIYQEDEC
Sequence of HSF1 (Q00613 whole entry): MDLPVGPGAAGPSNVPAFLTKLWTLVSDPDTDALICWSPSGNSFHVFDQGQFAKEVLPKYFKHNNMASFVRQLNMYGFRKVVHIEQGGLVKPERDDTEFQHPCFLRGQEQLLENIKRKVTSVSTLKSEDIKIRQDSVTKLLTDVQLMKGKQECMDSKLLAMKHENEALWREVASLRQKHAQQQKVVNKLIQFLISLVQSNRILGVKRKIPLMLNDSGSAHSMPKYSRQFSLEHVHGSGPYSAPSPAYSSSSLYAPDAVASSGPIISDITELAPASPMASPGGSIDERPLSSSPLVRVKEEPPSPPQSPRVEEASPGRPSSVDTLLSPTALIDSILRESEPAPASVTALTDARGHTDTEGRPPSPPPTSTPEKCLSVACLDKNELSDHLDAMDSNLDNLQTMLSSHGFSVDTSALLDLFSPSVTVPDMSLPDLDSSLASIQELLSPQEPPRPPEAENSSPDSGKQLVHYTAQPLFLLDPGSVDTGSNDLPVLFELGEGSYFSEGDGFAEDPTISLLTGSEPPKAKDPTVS

Q: Which results are given for CGCTTA?
A: binding signal (FEV): 1.2 fold enrichment (6-mer frequency, TF over GST control); binding signal (ETV5): 1.29 fold enrichment (6-mer frequency, TF over GST control); binding signal (HSF1): 1.53 fold enrichment (6-mer frequency, TF over GST control); binding signal (SPIC): 1.22 fold enrichment (6-mer frequency, TF over GST control); binding signal (ELF4): 1.29 fold enrichment (6-mer frequency, TF over GST control); binding signal (ELK4): 1.32 fold enrichment (6-mer frequency, TF over GST control); binding signal (ETV2): 1.1 fold enrichment (6-mer frequency, TF over GST control); binding signal (ELF3): 1.29 fold enrichment (6-mer frequency, TF over GST control); binding signal (CRX): 2.11 fold enrichment (6-mer frequency, TF over GST control); binding signal (ETV1): 1.24 fold enrichment (6-mer frequency, TF over GST control); binding signal (ERF): 1.31 fold enrichment (6-mer frequency, TF over GST control); binding signal (ETV3L): 1.3 fold enrichment (6-mer frequency, TF over GST control); binding signal (ETS2): 1.25 fold enrichment (6-mer frequency, TF over GST control); binding signal (SPDEF): 1.3 fold enrichment (6-mer frequency, TF over GST control); binding signal (ETV7): 1.31 fold enrichment (6-mer frequency, TF over GST control); binding signal (ELF5): 1.19 fold enrichment (6-mer frequency, TF over GST control); binding signal (ETV3): 1.34 fold enrichment (6-mer frequency, TF over GST control); binding signal (ETV6): 1.11 fold enrichment (6-mer frequency, TF over GST control)
